Measurements: PubChem BioAssay (NCATS)
Inconclusive results are not listed. Active and inactive are the calls of the source. Calls come from the whole dose curve; as a rule, active = well fitted curve in the direction sought with a large enough effect; inconclusive = small, poorly fitted or top-dose-only effect, or another doubt; inactive = no such curve, though single readings can be large; an effect the other way counts as inactive or inconclusive.

How the values were obtained:
[1] = MultiTox-Fluor Cytotoxicity Assay - LYMP1-003 - Dead Cells (AID 961); details: LYMP1-003 lymphoblastoid cells, dead-cell protease fluorescence; series mostly up to 92.2 µM; note: nearly all actives have a fitted effect of over 70% in size
Procedure, shortened: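 Dead-cell protease release, detected as bis-AAF-R110 fluorescence at 485/520 nm, was measured in LYMP1-003 cells after 16 h compound treatment at 37 C. AC50 values came from Hill-modeled qHTS curves normalized to DMSO (0%) and 15 uM tetraoctylammonium bromide (100%).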

[2] = Cell Viability - LYMP1-003 - Assay at 24 hr (AID 963); details: LYMP1-003 lymphoblastoid cell viability; series mostly up to 92.2 µM
Procedure, shortened: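 Cytotoxicity is scored as a concentration-dependent fall in ATP-linked luciferase signal in human lymphoblastoid LYMP1-003 cells treated 24 hr at 37 C in complete culture medium.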

[3] = Cell Viability - LYMP1-003 - Assay at 40 hr (AID 964); details: LYMP1-003 lymphoblastoid viability; series mostly up to 92.2 µM; note: nearly all actives have a fitted effect of over 60% in size
Procedure, shortened: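 Luminescent ATP signal (CellTiter-Glo) served as the viability read-out after 40 hr compound treatment of human lymphoblastoid LYMP1-003 cells at 37 C. Decreases in ATP were fitted with the Hill equation to give AC50.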

[4] = Cell Viability - LYMP2-003 (AID 965); details: LYMP2-003 lymphoblastoid cell viability; series mostly up to 92.2 µM;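 note: cells exposed to compounds for 24 h before reading; nearly all actives have a fitted effect of over 50% in size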
Procedure, shortened: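 qHTS, human lymphoblastoid line, 2500 cells/well, complete medium. 24 h drug, 37 C. ATP-based luminescent readout; Hill-fit AC50.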

[5] = Cell Viability - LYMP2-004 (AID 966); details: LYMP2-004 lymphoblastoid cell viability, qHTS; series mostly up to 92.2 µM; note: nearly all actives have a fitted effect of over 65% in size
Procedure, shortened: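 qHTS cytotoxicity: human lymphoblastoid line, 24 hr compound treatment, 37 C, complete medium. Viability read as cellular ATP via luciferase luminescence; tetraoctylammonium bromide served as positive control.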

[6] = Cell Viability - LYMP2-005 (AID 967); details: LYMP2-005 lymphoblastoid cell viability; series mostly up to 92.2 µM
Procedure, shortened: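 Luciferase-based ATP quantitation served as the viability measure in human lymphoblastoid LYMP2-005 cells exposed to test compounds for 24 h at 37 C in complete culture medium. Potency (AC50) was obtained by fitting concentration-response curves with the Hill equation.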

[7] = Cell Viability - LYMP2-009 (AID 968); details: LYMP2-009 lymphoblastoid cell viability; series mostly up to 92.2 µM; note: nearly all actives have a fitted effect of over 55% in size
[8] = Cell Viability - LYMP2-011 (AID 969); details: LYMP2-011 lymphoblastoid cells viability; series mostly up to 92.2 µM; note: nearly all actives have a fitted effect of over 60% in size
Procedure, shortened: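 In this qHTS cytotoxicity format, compounds are tested across concentrations on human lymphoblastoid cells in complete medium for 24 hours at 37 C. Viability is taken as cellular ATP measured by luciferase luminescence.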

[9] = Cell Viability - LYMP2-013 (AID 970); details: LYMP2-013 lymphoblastoid cells viability; series mostly up to 92.2 µM; note: nearly all actives have a fitted effect of over 55% in size
Procedure, shortened: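 Cytotoxicity is scored as a concentration-dependent drop in intracellular ATP in human lymphoblastoid cells after 24 hr compound exposure at 37 C. ATP is quantified by luciferase luminescence, and AC50 values come from Hill-equation modeling.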

[10] = Cell Viability - LYMP2-002 (AID 977); details: LYMP2-002 lymphoblastoid cell viability, qHTS; series mostly up to 92.2 µM;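 note: compound exposure lasted 24 h at 37 °C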
Procedure, shortened: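 In this qHTS viability screen, 2500 human lymphoblastoid cells per well receive compound for 24 hr at 37 C, and luciferase-based ATP luminescence gives the viability signal. Tetraoctylammonium bromide serves as positive control.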

[11] = Cell Viability - LYMP2-006 (AID 978); details: LYMP2-006 lymphoblastoid cell viability, qHTS; series mostly up to 92.2 µM; note: nearly all actives have a fitted effect of over 60% in size
Procedure, shortened: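 In this cytotoxicity screen, the human lymphoblastoid line grew in complete medium with test compounds for 24 hr at 37 C. Cellular ATP served as the viability signal.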

[12] = Cell Viability - LYMP2-008 (AID 980); details: LYMP2-008 lymphoblastoid cell viability, qHTS; series mostly up to 92.2 µM; note: nearly all actives have a fitted effect of over 60% in size
Procedure, shortened: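 Cells seeded at 2500/well and rested 5 hr at 37 C; compounds added over a concentration range and incubated 24 hr at 37 C; CellTiter-Glo added, 30 min at room temperature; luminescence read and AC50 fitted with Hill model.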

Measured: outcome

Cc1ccc(N)cc1O
inactive: all assays above

CC(=O)O[C@@H]1CC(C)=C2[C@H]1[C@H](C)CC[C@H]2/C=C(\C)C(=O)O
inactive: all assays above
